This passage reports growth results from PubChem BioAssay (NCI).

Structures are written as SMILES. This is part of a sample that, as a whole, favours compounds with a hit. Of some 83,000 tested, about 20% had one in any assay.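 Plates (96-well) were seeded with cells, treated with compound at one concentration, and incubated for 48 hours before percent growth was determined.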 A number with no mark means an inactive call. The source made the active and inactive calls. Rule for the calls: active = growth percent below 10; inactive = the rest.

Test systems include HCT-15 colon; HT29 colon; SNB-75 CNS; SNB-19 CNS; U251 CNS; PC-3 prostate; SK-MEL-5 melanoma; UACC-62 melanoma; LOX IMVI melanoma; SK-MEL-28 melanoma.
Assay in all cases: NCI-60 one-dose screen, 48 h (100 = growth as untreated, 0 = no growth, -100 = all killed)
What all share (conditions): 10 µM unless noted

For the compound `O=C(O)C(Cl)(Cl)C(F)(F)F`, the growth in the assay with HCT-15 colon was 104%; in the assay on HT29 colon, 103%; in the assay with SNB-75 CNS, 97.7%; in the assay on SNB-19 CNS, 105%; with U251 CNS it was 108%; in the assay with PC-3 prostate, 102%. Also, the growth is 103% in the assay with SK-MEL-5 melanoma, 105% in the assay with UACC-62 melanoma, 106% in the assay with LOX IMVI melanoma and 110% in the assay on SK-MEL-28 melanoma.
Consider `CC(=O)OC[C@]1(C)C=C2C(=O)[C@](C)(O)C3(CC3)C(C)=C2[C@H]1O`, for which the growth in the assay on HCT-15 colon was -8.75% (active); with HT29 colon, -12% (active); with SNB-75 CNS, -91.5% (active); in the assay with SNB-19 CNS it was -16.5% (active); in the assay on U251 CNS, 1.39% (active); in the assay on PC-3 prostate, -15.6% (active). For the same compound, the growth is -62% (active) in the assay on SK-MEL-5 melanoma, -84.4% (active) in the assay on UACC-62 melanoma, -30.3% (active) in the assay on LOX IMVI melanoma and -56% (active) in the assay with SK-MEL-28 melanoma.
Consider `CC(=O)Nc1ccc(NC(=O)c2ccc([As](O)O)cc2)cc1`, for which the growth was 85% with HCT-15 colon; 112% with HT29 colon; 89.4% in the assay on SNB-75 CNS; 92.9% with SNB-19 CNS; 56.5% in the assay on U251 CNS; 100% in the assay on PC-3 prostate. The growth in the assay with SK-MEL-5 melanoma is 98.1%; in the assay with UACC-62 melanoma, 78.3%; with LOX IMVI melanoma, 76.4%; with SK-MEL-28 melanoma, 118%.
`N#C[S-].[Au+].c1ccc(CN2[CH-]N(Cc3ccccc3)C(c3ccccc3)=C2c2ccccc2)cc1`: the growth is 13.8% in the assay on HCT-15 colon; 7.04% (active) in the assay with HT29 colon; 43.6% in the assay on SNB-75 CNS; 16.1% with SNB-19 CNS; 5.57% (active) in the assay on U251 CNS; 7.2% (active) in the assay on PC-3 prostate. The growth in the assay on SK-MEL-5 melanoma was -36.5% (active); in the assay on UACC-62 melanoma, 3.87% (active); in the assay with LOX IMVI melanoma, 7.61% (active); in the assay with SK-MEL-28 melanoma, 20.8%.
With `CCCC(C)C1(CC)C(=O)NC(=O)N(C)C1=O` (stereo not given), the growth with HCT-15 colon is 107%; in the assay on HT29 colon, 94.6%; with SNB-75 CNS it was 98.8%; in the assay with SNB-19 CNS it was 104%; in the assay on U251 CNS it was 92.1%; in the assay with PC-3 prostate, 85.8%. The growth in the assay on SK-MEL-5 melanoma is 89.1%; with UACC-62 melanoma it was 90.8%; in the assay with LOX IMVI melanoma, 98.6%; in the assay on SK-MEL-28 melanoma, 116%.
Regarding `O=C1C2CC=CCC2C(=O)N1SC(Cl)(Cl)Cl` (stereo not given), the growth with HCT-15 colon is 67.3%; in the assay with HT29 colon it was 89.2%; in the assay with SNB-75 CNS, 104%; in the assay on SNB-19 CNS it was 91.5%; with U251 CNS, 98.8%; in the assay on PC-3 prostate, 81.9%. Further, the growth in the assay with SK-MEL-5 melanoma is 94.1%; in the assay with UACC-62 melanoma it was 93.6%; in the assay with LOX IMVI melanoma, 78.6%; in the assay on SK-MEL-28 melanoma, 132%.
On to `COc1ccc([As]=[As]c2ccc(OC)c(NCS(=O)(=O)O)c2)cc1NCS(=O)(=O)O` (stereo not given), for which the growth in the assay with HCT-15 colon is -72.2% (active); with HT29 colon it was 39.8%; in the assay on SNB-75 CNS it was 36.9%; in the assay on SNB-19 CNS it was 0.15% (active); in the assay with U251 CNS, -43% (active); in the assay with PC-3 prostate, 32.5%. The growth is 1.61% (active) with SK-MEL-5 melanoma, 17% in the assay with UACC-62 melanoma, 5.45% (active) in the assay on LOX IMVI melanoma and 0.0807% (active) in the assay with SK-MEL-28 melanoma.
In the case of `COc1ccc(/C=C\c2cc(OC)c(OC)c(OC)c2)c(NS(=O)(=O)c2ccc(C)cc2)c1O`, the growth with HCT-15 colon was 15.1%; in the assay on HT29 colon, 17.4%; in the assay on SNB-75 CNS it was 41.6%; in the assay with SNB-19 CNS it was 48.1%; with U251 CNS it was 20.7%; in the assay on PC-3 prostate, 36.3%. Besides, the growth with SK-MEL-5 melanoma was -42.3% (active); in the assay on UACC-62 melanoma it was 53%; in the assay on LOX IMVI melanoma, 18.3%; in the assay on SK-MEL-28 melanoma, 61.7%.
Take `CC1(C)CN1P(=O)(N1CC1(C)C)N1CC1(C)C` (stereo not given): the growth with HCT-15 colon was 112%; in the assay with HT29 colon, 120%; with SNB-75 CNS, 72.7%; in the assay with SNB-19 CNS it was 105%; in the assay on U251 CNS, 98.2%; in the assay with PC-3 prostate it was 99.1%. Further, the growth with SK-MEL-5 melanoma is 117%; in the assay on UACC-62 melanoma, 98%; with LOX IMVI melanoma, 103%; in the assay with SK-MEL-28 melanoma, 99.5%.
In the case of `O=C1OCC2=C1C(c1ccccc1)c1cc3c(cc1N2)OCO3` (stereo not given), the growth in the assay on HCT-15 colon was 10.9%; in the assay with HT29 colon, 4.87% (active); in the assay with SNB-75 CNS, 45.9%; in the assay with SNB-19 CNS it was 36.2%; with U251 CNS, 9.54% (active); in the assay on PC-3 prostate, 25.9%. Also, the growth is -39.6% (active) in the assay on SK-MEL-5 melanoma, 31% in the assay on UACC-62 melanoma, 26.2% in the assay on LOX IMVI melanoma and 64.2% in the assay on SK-MEL-28 melanoma.
As to `CN(C)CCCOc1ccc2c(c1)c(C(=O)C(=O)NCCO)cn2Cc1ccccc1`, the growth is 105% in the assay on HCT-15 colon; 107% in the assay with HT29 colon; 97.4% in the assay with SNB-75 CNS; 102% with SNB-19 CNS; 96.4% in the assay on U251 CNS; 105% in the assay on PC-3 prostate. For the same compound, the growth in the assay with SK-MEL-5 melanoma was 99.8%; with UACC-62 melanoma, 100%; in the assay with LOX IMVI melanoma, 93%; with SK-MEL-28 melanoma, 118%.
